Source: PubChem BioAssay
ERK AVP block: blocks ERK signaling stimulated by vasopressin. AID 995. 0.99% of 72,000 active. Potency, µM (top dose mostly 57.5 µM), usual class: inhibitors. HEK293-V1b, vasopressin-stimulated pERK AlphaScreen; further: nearly all actives have a fitted effect of over 55% in size
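Phosphorylated ERK1/2 detected via AlphaScreen bead proximity in lysates of V1b-expressing HEK293 cells given 25 nM vasopressin for 5 min after 30 min compound exposure (37 °C). AC50 from Hill equation; basal DMSO 0%, vasopressin 100%.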
IkB signaling: suppresses IkB signaling in ABC-DLBCL reporter cells | ABC-DLBCL IkBa-CBG/CBR dual luciferase ratio, 4 h; response scale: scaled: untreated 0%, proteasome inhibitor 100% | Potency, µM (top dose mostly 57.1 µM) | 0.04% of 110,000 active; active means well fitted curve in the direction sought with a large enough effect in the signal ratio, not every such curve was filed as active; inconclusive means small, poorly fitted or top-dose-only effect, or a change in a side signal; the % refers to the signal ratio;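 further: the direction sought is a rising ratio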
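In this assay, an IκBα–CBG68 fusion accumulates when IKK-driven degradation is blocked; native CBR normalizes for cell number. OCI-Ly3 cells were treated 4 h with compound and doxycycline, then green and red light read after Chroma-Glo addition.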
p53ts 32C tox: p53ts cell cytotoxicity, permissive temperature; Potency, µM (highest dose often 46.1 µM), usual class: cytotoxic; H1299-p53A138V at 32C, ATP luminescence viability, 24 h; 0.93% of 130,000 active; further: nearly all actives have a fitted effect of over 55% in size
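Cells: H1299 p53ts (A138V), 600/well, pre-incubated 16–30 h at 37C. Cpd up to 46 uM, 24 h, 32C. Readout: ATPlite luminescence, 20 min RT. Normalization: DMSO vs tamoxifen 100 uM. AC50 by Hill equation.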
Imprint erasure: induces erasure of genomic imprints in mouse ES cells. mouse ES Peg3-LacZ reporter, beta-gal luminescence, 40 h. Potency, µM (highest dose often 60.7 µM), most hits filed as activators. 0.02% of 110,000 active
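Imprint erasure is scored as LacZ activity from the silenced maternal Peg3 allele in feeder-free female ES cells cultured 40 h with LIF. Luminescence is normalized to in-plate negative controls and fitted to the Hill equation.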
p53ts 39C kill: kills p53ts cells at the nonpermissive temperature | H1299-p53A138V viability at 39C, ATP luminescence, 24 h | Potency, µM (doses to about 46.1 µM), actives largely listed as cytotoxic | 1.5% of 130,000 active | AID 902; further: nearly all actives have a fitted effect of over 55% in size
Numbers stand for hits; i = inactive; ? = inconclusive; nt = no result given; [ ] = another dose, or the depositor's remark. The list is not random: actives were taken first. Their share in the collection is about 2.3%. Unless noted, the call rests on the fitted dose curve; in most records, active means well fitted curve in the direction sought with a large enough effect; inconclusive means small, poorly fitted or top-dose-only effect, or another doubt; inactive means no such curve, though single readings can be large; an effect the other way counts as inactive or inconclusive.

SMILES | ERK AVP block | IkB signaling | p53ts 32C tox | Imprint erasure | p53ts 39C kill
Cc1cc(C)c2c(SCc3ccc(Cl)cc3Cl)nc(N)nc2n1 | i[11.5 µM] | i[11.4 µM] | i[9.22 µM] | i[10.9 µM] | i[9.22 µM]
CC(=O)c1cccc(NC(=O)Nc2ccc3c(c2)N(C)C(=O)CS3)c1 | 10µM | ? | ? | i | 20µM
COC(=O)Cc1c(C)c2cc(Cl)c(OC(=O)c3ccco3)cc2oc1=O | 12.6µM | i | i | i | i
Cc1cccc(-n2nnnc2SC(C)C(=O)NCCC2=CCCCC2)c1 (stereo not drawn) | i | ? | i | i | i
Cc1ccc(S(=O)(=O)N[C@H](CO)C(=O)O)cc1 | i[11.5 µM] | i[11.4 µM] | i[9.22 µM] | i[10.9 µM] | i[9.22 µM]
Fc1ccccc1Cc1cn2cc(-c3ccc(Cl)cc3)nc2s1 | nt | ? | ? | i[10.9 µM] | 10µM
c1ccc2nc(-c3nc4ccccc4o3)ccc2c1 | i | ? | 5.01µM | i | 5.01µM
CCN(CC)c1ccc(NC(=O)Nc2cccc(C(C)=O)c2)cc1 | ? | ? | 12.6µM | i | 12.6µM
O=C(NCCN1CCCC1)c1ccc(Cc2nc3ccccc3[nH]2)cc1 | nt | nt | i | nt | i
c1c[nH]cn1 | i | i | nt | i | nt
Oc1ccc(Cl)cc1C=Nc1cnc2ccccc2c1 | i[11.5 µM] | i[11.4 µM] | i[9.22 µM] | i[10.9 µM] | i[9.22 µM]
COc1ccccc1-c1ccc2ncnc(NCc3ccccc3)c2c1 | 15.8µM | i[11.4 µM] | i | i | i
CN1CCN(CCCBr)CC1 | i[11.5 µM] | i[11.4 µM] | i[9.22 µM] | i[10.9 µM] | i[9.22 µM]
CCCCC(CC)CN=C(N)NC(N)=NCCCCCCN=C(N)NC(N)=NCC(CC)CCCC (stereo not drawn) | ? | nt | 15.8µM | i | ?
CCc1ccc(NC(=O)CSc2nc3n[nH]c(C)c3c(=N)n2-c2ccc(C)cc2)cc1 | nt | i | ? | i[10.9 µM] | 20µM
Cc1ccc(C(=O)Nc2ccccc2N2CCOCC2)c(C)c1 | nt | nt | i | nt | i
COc1ccc(-c2cn3c4c(sc3n2)CCCC4)cc1 | i | i | 6.3µM | i | 5µM
Cc1cc(C)cc(OCC(=O)NCCN2CCOCC2)c1 | i | i | i | i | i
COC(=O)C1=C(C)N(Cc2ccccc2)[C@]23O[C@](C(=O)OC)(C(=O)N2C1c1ccccc1)C(c1ccccc1)C3C(=O)c1ccccc1 (stereo partly drawn) | i[11.5 µM] | nt | i[9.22 µM] | nt | i[9.22 µM]
N=C(N)SCCSC(=N)N | i[11.5 µM] | i[11.4 µM] | i[9.22 µM] | i[10.9 µM] | i[9.22 µM]
Cc1cccc(C)c1Nc1nc2ccccc2o1 | nt | i | i | i | i
O=C(Cn1ncc2c3ccccc3n(Cc3ccccc3)c2c1=O)NCCc1ccc(Cl)cc1 | nt | i | i | i[10.9 µM] | 13µM
COc1ccc(Nc2nc3c(S(=O)(=O)c4ccccc4)nnn3c3ccc(Cl)cc23)cc1 | nt | i | ? | i[10.9 µM] | 10µM
COc1ccc(Br)cc1S(=O)(=O)Nc1cc(-c2cn3ccccc3n2)ccc1C | nt | i | i | i[10.9 µM] | i
CNc1ncnc2ccc(-c3ccccc3OC)cc12 | i | i[11.4 µM] | i | i | i
SMILES | ERK AVP block | IkB signaling | p53ts 32C tox | Imprint erasure | p53ts 39C kill
COC(=O)c1ccc(OCC(=O)c2ccc(O)cc2O)cc1 | ? | ? | 12.6µM | i | 12.6µM
O=C(Nc1ccccn1)c1ccc2ccccc2n1 | i | ? | 15.8µM | i | 15.8µM
COc1ccccc1NC(=O)Nc1ccc2c(c1)OCCO2 | i | ? | 10µM | i | 13µM
O=C(Nc1ccc(N2CCCCC2)cc1)c1ccc(F)cc1 | ? | i | 7.9µM | i | ?
COc1ccc(C(=O)NCC(c2cccnc2)N2CCN(c3ccccc3)CC2)cc1OC (stereo not drawn) | nt | i | 10µM | i | ?
c1ccc(-c2nnc(-c3ccccn3)nn2)nc1 | i | ? | ? | i | ?
N#C[C@@H](Cc1ccc(O)c(O)c1)C(=O)N1CCc2ccccc21 | ? | i | i | nt | i
CN(C)CCCNc1cc(N2CCN(C3CCCCC3)CC2)c2noc3c2c1C(=O)c1ccccc1-3 | nt | i | i | i[10.9 µM] | 20µM
C[N+](C)(C)CCC(=O)c1cccc2ccccc12 | ? | ? | 12.6µM | i | 15.8µM
C=CCn1c(-c2ccc(OC)cc2)nc2ccccc21 | ? | i | 16µM | i | ?
CN1[C@H]2CC(OC(=O)[C@H](CO)c3ccccc3)C[C@H]1[C@H]1O[C@H]12 (stereo partly drawn) | i | i | nt | i | nt
C=CCn1c(C)cc(C(=O)COc2ncnc3sccc23)c1C | i | i | ? | i | 7.94µM
CCCOc1ccc(N)cc1N | i | i | 20µM | i | i
Clc1ccc(Nc2ncnc3c2cnn3-c2ccccc2)cc1 | nt | ? | ? | i | ?
Cn1cccc1Cc1nnc(SCC(=O)Nc2ccc3c(c2)OCO3)n1CCc1ccccc1 | 16µM | i | i | i | i
CC1=C(C(=O)Nc2ccccc2)C(c2cc(Br)ccc2F)n2ncc(C(=O)Nc3ccccc3)c2N1 (stereo not drawn) | nt | ? | i | i[10.9 µM] | i
Cc1ccc(-c2cn3ccc(C)cc3n2)cc1 | nt | ? | 0.5µM | i[10.9 µM] | 0.63µM
COc1ccccc1-n1c(=O)oc2ccc(Cl)cc2c1=O | 20µM | ? | i | i | i
CCOC(=O)c1cccc(NC(=O)c2cnccn2)c1 | i | i | i | i | i
O=C(O)C1CC(=O)N(CCC23CC4CC(CC(C4)C2)C3)C(=Nc2ccccc2)S1 (stereo not drawn) | nt | nt | i | nt | i
CC(CN(C)C)NC(=O)c1ccc(Cc2nc3ccccc3[nH]2)cc1 (stereo not drawn) | nt | nt | i | nt | i
N#Cc1cccc(-c2nc(NCc3ccccc3)c3ccccc3n2)c1 | 20µM | i[11.4 µM] | i | i | i
O=c1[nH]c(=O)n([C@H]2C[C@H](O)[C@H](CO)O2)cc1/C=C\Br | i | i | i | nt | i
COc1ccc(/C=N/Nc2nncc3ccccc23)cc1 | nt | nt | nt | nt | 3.2µM
COc1ccc(C(=O)N=c2nc3ccccn3s2)cc1 | i | ? | 0.79µM | i | 0.32µM
SMILES | ERK AVP block | IkB signaling | p53ts 32C tox | Imprint erasure | p53ts 39C kill
COc1ccc(C(=O)Nc2ccc3c(c2)OCCO3)cc1 | nt | nt | 6.3µM | nt | 7.1µM
COc1ccc(C(=O)c2cn[nH]c2-c2cc(Cl)ccc2O)cc1 | 40µM | ? | i | i | i
COC(=O)[C@H]1[C@@H]2C[C@H]3c4[nH]c5ccccc5c4CCN3C[C@@H]2CC[C@@H]1O | nt | i[11.4 µM] | nt | nt | nt
COc1ccc(-c2nn(C)c3sc(C(=O)Nc4cc(OC)c(OC)c(OC)c4)cc23)cc1OC | nt | ? | ? | i[10.9 µM] | i
CCCCCCCCCCCCCCC1CO1 (stereo not drawn) | i | i | i[1.84 µM] | i | i
Cc1c(C(=O)OC2CCCC2)[nH]c2c1C(=O)CC(c1ccco1)C2 (stereo not drawn) | 25µM | ? | i | i | i
O=C(CS(=O)(=O)Cc1ccccc1)N1CCN(Cc2ccc3c(c2)OCO3)CC1 | i | i | 13µM | i | 13µM
COC(=O)Cc1c(C)c2ccc(OC(=O)c3ccco3)cc2oc1=O | 3.98µM | i | i | i | i
COc1ccc(C2c3c(-c4ccccc4O)n[nH]c3C(=O)N2Cc2ccco2)cc1 (stereo not drawn) | nt | ? | i | i[10.9 µM] | ?
O=C(NCCCCN1CCCC1)c1ccc(-n2c(=O)c(=O)[nH]c3ccccc32)cc1 | nt | nt | i | nt | i
c1cc2c(cc1C1CCCCC1)c1c3n2CCN[C@H]3CCC1 | ? | ? | 25µM | i | 10µM
COc1cc(C=O)c([N+](=O)[O-])cc1OC | i | nt | i | i | i
